TDP1 cell CPT: qHTS for Inhibitors of human tyrosyl-DNA phosphodiesterase 1 (TDP1): qHTS in cells in presence of CPT | chicken DT40 Tdp1-/-;hTDP1 cells + 20 nM CPT, ATP luminescence, 48 h | Potency, µM (titrated, usually from 46.2 µM), usual class: inhibitors | 420,000 compounds, 12% hits | AID 686979, 2013; note: nearly all actives have a fitted effect of over 55% in size
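Chicken DT40 Tdp1-/- cells stably complemented with human TDP1 were seeded at 400 cells/well in medium containing 20 nM camptothecin, exposed to pin-transferred compounds, and grown at 37 °C for at least 48 hr. Viability was read as ATP luminescence.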
DT40 TDP1 no CPT: qHTS for Inhibitors of human tyrosyl-DNA phosphodiesterase 1 (TDP1): qHTS in cells in absence of CPT | DT40 Tdp1-/- hTDP1 cells, no CPT, ATP luminescence, 48 h | Potency, µM (series often up to 46.2 µM), most hits filed as inhibitors | 420,000 compounds, 15% hits | AID 686978, 2013; note: nearly all actives have a fitted effect of over 55% in size
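DT40 Tdp1-/-;hTDP1 cells, no CPT (DMSO vehicle only), 400 cells/well; compounds pin-transferred; ≥48 hr, 37 °C; CellTiter-Glo 30 min RT dark, luminescence read.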
Gal4-VP16 FLuc: VP16 counterscreen qHTS for inhibitors of ROR gamma transcriptional activity; 310,000 compounds, 3.5% hits; Potency, µM (series often up to 53.6 µM), actives largely listed as inhibitors; Drosophila S2 Gal4-VP16 UAS-luciferase, luminescence, 20 h;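 note: Gal4-VP16 expression switched on by copper sulfate through the metallothionein promoter; nearly all actives have a fitted effect of over 50% in size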
LDHA block: qHTS assay for inhibitors of human lactate dehydrogenase; L-lactate dehydrogenase A chain (Homo sapiens), P00338; purified LDHA, NADH/diaphorase-resazurin fluorescence; active compounds read low; activity change, % (values are at about 110 or 230 µM); 480,000 compounds, 0.15% hits; AID 1347041, 2019; in the data active = activity change below about -30%; inconclusive = mostly about -25% to -30%
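Human LDH5 (2 nM) was incubated with 0.06 mM NADH and 0.2 mM pyruvate for 5 min at room temperature in Tris pH 7.4. Remaining NADH was coupled through diaphorase/resazurin, and resorufin fluorescence was read at 0 and 20 min.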
RORg inh: qHTS for inhibitors of ROR gamma transcriptional activity. AID 2551, 2010. Drosophila S2 Gal4-RORgamma UAS-luciferase reporter, 20 h. Potency, µM (top dose mostly 53.6 µM), hits mostly inhibitors. 310,000 compounds, 5.4% hits; note: nearly all actives have a fitted effect of over 60% in size
Target sequence (P51450 whole entry, looked up, the tested form may be a part): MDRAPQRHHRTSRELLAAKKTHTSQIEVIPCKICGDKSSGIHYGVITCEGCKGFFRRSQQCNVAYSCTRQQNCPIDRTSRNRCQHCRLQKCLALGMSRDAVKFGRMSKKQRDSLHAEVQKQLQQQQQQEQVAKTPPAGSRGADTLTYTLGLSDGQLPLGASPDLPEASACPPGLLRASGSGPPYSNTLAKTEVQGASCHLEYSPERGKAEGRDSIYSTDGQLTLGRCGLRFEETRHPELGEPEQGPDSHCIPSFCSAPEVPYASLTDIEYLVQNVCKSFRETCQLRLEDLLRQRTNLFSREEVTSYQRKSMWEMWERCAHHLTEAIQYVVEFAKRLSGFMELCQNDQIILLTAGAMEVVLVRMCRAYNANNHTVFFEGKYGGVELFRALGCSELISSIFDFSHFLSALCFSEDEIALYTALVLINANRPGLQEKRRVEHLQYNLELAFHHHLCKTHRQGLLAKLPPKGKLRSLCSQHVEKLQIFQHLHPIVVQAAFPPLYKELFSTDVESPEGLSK
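In this cell-based reporter format, copper sulfate (700 uM final) drives Gal4–ROR gamma fusion expression from a metallothionein promoter in Drosophila Schneider cells; compounds preincubated 1 hr, reporter read after 20 hr at ambient temperature.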
IL-1B inflam inh: qHTS for Inhibitors of Inflammasome Signaling: IL-1-beta AlphaLISA Primary Screen. 360,000 compounds, 4.7% hits. activity change, % at 57.5 µM. THP-1 LPS/ATP IL-1B secretion, AlphaLISA, 16 h; active compounds read low; in the data active = activity change below about -50%; inconclusive = mostly about -30% to -49%
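THP-1 cells pretreated 1 hr with compounds (up to 57.5 uM final), then stimulated with LPS (250 ng/mL final) plus ATP (1.25 mM final); secreted IL-1B measured by AlphaLISA after 16 hr, decreased signal indicating inhibition.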
Hits are given with their value; 0 = inactive; ? = inconclusive; - = no result shown; ! = repeats disagree; [ ] = dose if it differs, or a comment. A selection: hits, their analogues and other compounds. The true share with any hit is near 18%. Unless noted, calls come from the whole dose curve; as a rule, active = well fitted curve in the direction sought with a large enough effect; inconclusive = small, poorly fitted or top-dose-only effect, or another doubt; inactive = no such curve, though single readings can be large; an effect the other way counts as inactive or inconclusive.

SMILES	TDP1 cell CPT	DT40 TDP1 no CPT	Gal4-VP16 FLuc	LDHA block	RORg inh	IL-1B inflam inh
O=[N+]([O-])c1ccc(Sc2ccncn2)c([N+](=O)[O-])c1	1µM	0.65µM	-	0	-	-80
CCOC(=O)c1c(-c2ccccc2)nc2cc(C)ccn12	?	?	0	0	13µM	0
O=C(O)CC(C(=O)OCC(F)(F)C(F)F)N1CCOCC1 (stereo not drawn)	-	-	-	0	-	-
O=C(c1ccc(CS(=O)c2cccc(Cl)c2)o1)N1CCCCCC1 (stereo not drawn)	0	23.1µM	0	0	?	0
C=CCn1c(-c2cccc([N+](=O)[O-])c2)n[nH]c1=S	0	0	8.9µM	0	2.2µM	0
NC(=O)CSc1cn(Cc2ccccc2)c2ccccc12	?	?	0	0	0	-64.6
CC(C)C[C@H]1CNC(=S)N1C[C@H]1CCCN1C[C@H](Cc1ccc(O)cc1)N1C[C@H](CC(C)C)N(CCc2ccccc2)C1=S	?	21µM	-	0	-	-63
COC(=O)[C@H](Cc1ccccc1)NC(=O)C1CCN(C(=O)[C@H](C)NS(=O)(=O)c2ccc(C)cc2)CC1	0	0	0	0	0	-50.0
CCCCCCCn1c(NC(=O)CC)nc2ccccc21	?	20.6µM	0.631µM	0	0.0891µM	-
CCc1ccc2oc(C(=O)Oc3ccc(C#N)cc3)c(C)c2c1	-	-	-	0	-	-
CCOc1ccc(-n2nc3ccc(NC(=O)Cc4ccccc4)cc3n2)cc1	3.7µM	3.7µM	-	0	-	-
O=C(c1cc(F)ccc1F)C1CCN(CCc2ccncc2)CC1	-	-	-	0	-	-
COc1ccccc1CN(Cc1cccs1)C(=O)Cc1n[nH]c(=O)c2ccccc12	-	-	-	0	-	-
C=CCSc1nnc(-c2sc(-c3ccccc3)nc2C)n1C	?	0	0	0	0	0
CCc1ccc(-c2nc(CN3CCC(C(=O)NCc4ccccc4OC)CC3)c(C)o2)cc1	18µM	?	20µM	0	?	?
Cc1ccc(NC(=O)c2nc3ccccc3nc2N2CCOCC2)c(Cl)c1	-	-	-	0	-	-
COc1ccccc1CNC(=O)CSc1nc(-c2cccs2)nc2ccccc12	-	-	-	0	-	-
CCCc1c(C)nc2ncnn2c1Nc1ccc(C)c(C)c1	-	-	-	0	-	-
CSc1ccc(CN2CCC(C)(Oc3ccc4ccccc4c3)C2)cc1 (stereo not drawn)	?	?	-	0	-	0
Cc1cc(C)cc(Nc2ccc([N+](=O)[O-])cn2)c1	-	-	-	0	-	-
Cc1ccc(C)c(-c2nn(CC(=O)N3CCCCC3)c(=O)c3ccccc23)c1	-	-	-	0	-	-
O=C(N/N=C/c1ccc(N2CCOCC2)cc1)C1COc2ccccc2O1 (stereo not drawn)	0	0	0	0	0	0
O=C(CS(=O)(=O)c1ccc(Cl)cc1)Nc1nnc(-c2cccs2)o1	0	0	?	0	14.1µM	0
C/C(=N\OC(=O)Nc1ccc(Cl)cc1)c1ccc(F)c(F)c1	0	?	0	0	0	-87
O=C(NCC(=O)N1CCN(Cc2ccccc2)CC1)c1cc(Cl)cc([N+](=O)[O-])c1	16µM	?	-	0	-	0
SMILES	TDP1 cell CPT	DT40 TDP1 no CPT	Gal4-VP16 FLuc	LDHA block	RORg inh	IL-1B inflam inh
COC(=O)COc1cccc2c(=O)n(CC(=O)NCCc3ccccc3)ccc12	0	0	0	0	0	0
C=CCn1c(SCC(N)=O)nc2ccccc2c1=O	0	0	-	0	-	-
CCOc1ccc2nc(NC(=O)CS(=O)(=O)c3ccc(Cl)cc3)sc2c1	?	16µM	-	0	-	-
Cc1ccccc1-n1nc2c(c1NC(=O)c1c(-c3ccccc3Cl)noc1C)CSC2	0	21µM	0	0	0	0
COc1ccc(C(=S)Nc2ccc(C)cc2)cc1	0	0	0	0	12.6µM	0
CC12CC3CC(C)(C1)CC(NC(=O)c1cccc4c(Br)cccc14)(C3)C2	-	-	-	0	-	-
COc1cc2c(cc1NC(=O)C(Cl)Cl)-c1ccc(NC(=O)C(Cl)Cl)cc1C2	8.2µM	8.2µM	-	0	-	-97.2
CCOc1cccc(C(=O)N(Cc2ccc(F)cc2)Cc2ccco2)c1	23.1µM	16.4µM	-	0	-	-
COc1ccc(S(=O)(=O)NCC(c2ccco2)N2CCc3ccccc32)cc1 (stereo not drawn)	?	14.6µM	-	0	-	0
CCOc1cc(NC(=S)NCC2CCCO2)c(OCC)cc1NC(=O)c1ccccc1 (stereo not drawn)	0	0	11.2µM	0	6.31µM	0
CCc1ccc(CNC(=O)c2cc(-c3ccc(Br)s3)nc3ccccc23)cc1	?	18.4µM	-	0	-	-
CSc1ccc(/C=N/n2c(COc3ccccc3)n[nH]c2=S)cc1	0	0	?	0	?	0
CC(C)c1ccc(/C=C2\SC(=S)N(CCC(=O)N3CCCCC3CCO)C2=O)cc1 (stereo not drawn)	?	20.6µM	?	0	10µM	-51.3
O=C(O)CCCCCc1ccc(CCCCC(=O)O)s1	-	-	-	0	-	-
O=C(NCC(c1ccco1)N1CCc2ccccc21)c1ccccc1F (stereo not drawn)	0	?	-	0	-	0

Compound activity (PubChem)
